Only some compounds are listed: those with a hit (about 4% of all), similar ones and a draw of the others.
Rv3671c inh – inhibitors of M. tuberculosis serine protease Rv3671c. P9WHR9. inhibition, % at 5.96 µM. 0.048% of 320,000 active. AID 2606; in the data active means inhibition above about 38%;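 further: extracellular domain of Rv3671c used as enzyme; 0% = enzyme with DMSO and 100% = no enzyme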
Mtb betalactam – beta-lactam sensitization of Mtb H37Rv | M. tuberculosis H37Rv growth with meropenem, percent inhibition | inhibition, % at 25 µM | 0.27% of 330,000 active | AID 434955; call rule not given here;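 further: growth measured after seven days incubation then overnight dye step; 0% = bacteria only wells and 100% = bacteria with antibiotic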
GDH-TPI counter-1 – inhibits GDH-TPI coupling enzymes, artifact for Mtb FBA screen; GDH-TPI coupled enzyme counterscreen, NADH absorbance; 1.2% of 360,000 active; inhibition, % at 4.8 µM; AID 588335; in the data active means inhibition above about 30%;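 further: 0% = DMSO wells and 100% = wells lacking the enzyme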
Mtb FBA inh – inhibitors of M. tuberculosis fructose-bisphosphate aldolase; purified M. tuberculosis FBA, fluorescence read-out; inhibition, % at 1 µM; 2.3% of 360,000 active; AID 588726;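 further: 0% = vehicle and 100% = reference inhibitor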
RecA splice inh – Mtb RecA intein splicing inhibition | P9WHJ3 | 0.75% of 290,000 active | cell-free RecA intein splicing, fluorescence | inhibition, % (no concentration beside the values) | AID 2221; in the data active means inhibition above about 30%;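 further: 0% = vehicle wells and 100% = reference inhibitor control wells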
Mtb UGM inh – inhibitors of M. tuberculosis UDP-galactopyranose mutase | P9WIQ1 | purified UGM, fluorescence polarization probe displacement | inhibition, % at 10 µM | 0.06% of 320,000 active | AID 504406; in the data active means inhibition above about 10%, passing the limit was not always enough
Target sequence (P9WIQ1 whole entry, looked up): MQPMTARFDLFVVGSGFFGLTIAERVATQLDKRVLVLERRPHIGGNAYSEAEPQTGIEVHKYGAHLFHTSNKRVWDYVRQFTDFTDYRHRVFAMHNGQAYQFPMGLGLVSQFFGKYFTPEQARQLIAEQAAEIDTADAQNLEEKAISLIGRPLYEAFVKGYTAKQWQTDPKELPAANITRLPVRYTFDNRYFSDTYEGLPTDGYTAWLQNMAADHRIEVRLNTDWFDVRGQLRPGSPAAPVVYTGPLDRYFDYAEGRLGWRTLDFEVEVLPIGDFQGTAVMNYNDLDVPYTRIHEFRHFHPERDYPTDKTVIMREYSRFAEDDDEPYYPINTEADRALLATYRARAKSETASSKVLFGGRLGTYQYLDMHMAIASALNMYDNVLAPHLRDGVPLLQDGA
Mtb FBA inh conf – Mtb FBA inhibition, confirmed; shares compounds with Mtb FBA inh; purified M. tuberculosis FBA, fluorescence read-out; AID 651616; inhibition, % at 1 µM; 78% of 5,600 active;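 further: 0% = vehicle wells and 100% = reference inhibitor wells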
GDH-TPI counter-2 – GDH-TPI inhibition counter-screen for FBA inhibitors. shares compounds with Mtb FBA inh. GDH-TPI coupled enzyme counterscreen, fluorescence. inhibition, % at 1 µM. 81% of 5,600 active. AID 652141; in the data active means inhibition above about 10%
* = called active by the depositor; i = inactive; . = no result given; + = active, no number. Unless noted, no stated cut-off is given here; in the data, active means inhibition above about 27%; inactive means the rest.

SMILES	Rv3671c inh	Mtb betalactam	GDH-TPI counter-1	Mtb FBA inh	RecA splice inh	Mtb UGM inh	Mtb FBA inh conf	GDH-TPI counter-2
O=S(=O)(Nc1cccc(-c2cn3cccnc3n2)c1)c1ccc(F)cc1	4	-4	27	38*	2	-1	83*	81*
c1ccc(-n2cnnc2SCc2cn3cccnc3n2)cc1	-11	-3	-1	103*	0	0	102*	76*
COc1cc(/C=N/N=C2/NC(=O)C(CC(=O)O)S2)ccc1OCc1cccc(Cl)c1 (centres undefined)	2	72	25	-2	3	0	.	.
CCOC(=O)c1cnc2ccc(OCC)cc2c1NCCCN1CCOCC1	0	0	-1	5	-1	-1	.	.
CC1=NN(c2ccccc2)C(=O)/C1=C\c1cc(C)n(C)c1C	0	-3	8	-14	22	1	.	.
Cc1ccccc1NC(=O)Cc1nc(COC(=O)CNS(=O)(=O)c2cccc(Br)c2)cs1	-1	-9	-6	1	0	0	.	.
Cc1cc(C)c2nc3nc(C)c(C)cc3c(N)c2c1	.	.	-5	29*	i	.	76*	48*
CCC(Sc1ncccc1Nc1ccccn1)C(=O)O (centres undefined)	-2	4	9	-2	-1	0	.	.
Cc1ccc(NC(=S)NC(NC(=O)c2ccco2)C(Cl)(Cl)Cl)cc1 (centres undefined)	-6	-6	8	1	9	-2	.	.
CCc1c(C)c(C#N)c2nc3ccccc3n2c1NCCCN(C)C	.	.	7	3	.	.	.	.
Cc1csc(CN(C)C(=O)CC2C(=O)NCCN2Cc2ccc(Cl)c(F)c2)n1 (centres undefined)	2	2	3	10	3	3	.	.
Cc1ccccc1N(C(=O)c1snc(C(N)=O)c1N)C(C(=O)NCc1ccccc1)c1ccc(O)cc1 (centres undefined)	-4	-7	13	43*	-3	1	10	4
CC(=O)COc1cc(C)cc2oc(=O)c(C)c(C)c12	2	5	15	38*	-1	-2	+	+
CCOc1ccc(-c2nc(CCl)cs2)cc1OC	4	-2	2	46*	4	3	41*	19*
COc1cc(C2CC(=O)C3=C(C2)Nc2ncnn2C3c2cccs2)cc(OC)c1OC (centres undefined)	-3	-7	9	9	0	-1	.	.
Nc1ccccc1C(=O)Nc1nccs1	-3	-9	7	55*	.	-2	128*	84*
COc1ccc(CNc2nc3ccccc3n2C)c(OC)c1	4	20	-2	-4	0	4	.	.
COC(=O)Cc1ccc(OC(=O)c2cccc(S(=O)(=O)N3CCN(C)CC3)c2)cc1	5	-17	1	-2	0	3	.	.
c1ccc(Cn2ncc3ccccc32)cc1	-1	20	-2	-3	3	-2	.	.
O=C(CCNC(=O)c1ccc([N+](=O)[O-])cc1)Nc1nc2ccccc2[nH]1	.	.	2	0	.	.	.	.
OC[C@@H]1[C@@H](c2ccc(Cl)cc2)C(c2ccc(F)cc2)=NN1c1ccccc1	.	.	3	60*	.	.	150*	98*
Cc1cc(=O)[nH]c(-c2ccccc2O)n1	11	-12	11	13	-2	0	.	.
O=C1Cc2cccc(=O)c(O)c2C(=O)O1	.	.	12	-3	.	.	.	.
Fc1cccc2sc(Nc3nc4cc5c(cc4s3)OCO5)nc12	10	69	19	35*	0	-2	128*	93*
Cc1ccccc1CS(=O)(=O)CCC(=O)N1CCN(c2ccc(N3CCOCC3)nn2)CC1	0	-7	0	35*	-5	0	66*	60*
SMILES	Rv3671c inh	Mtb betalactam	GDH-TPI counter-1	Mtb FBA inh	RecA splice inh	Mtb UGM inh	Mtb FBA inh conf	GDH-TPI counter-2
Cn1c(NC(=O)c2ccc(F)cc2)c(-c2cccs2)c(=O)c2ccccc21	0	-1	19	0	-1	1	.	.
Cc1ccc(-c2cc(C(=O)NCCCN3CCOCC3)c3ccccc3n2)cc1C	0	0	7	66*	1	2	70*	70*
Cc1ccc2nc(NCCCO)nc(-c3ccccc3)c2c1	1	11	5	31*	-248	-2	+	+
c1ccc(SCc2cn3cccnc3n2)nc1	2	12	-7	74*	-6	-2	65*	39*
CCN(CC)CCCNC(=O)c1oc2ccc3c(c2c1C)C(O)CC(C)(C)O3 (centres undefined)	.	-5	14	44*	-1	-2	55*	43*
COc1ccc(OC)c(/C=N/NC(=O)CN2CCSCC2)c1	-6	-1	16	85*	-1	1	77*	66*
O=C(NCc1ccccc1)N(Cc1cc2cc3c(cc2[nH]c1=O)OCCO3)CC1CCCO1 (centres undefined)	.	.	12	28*	-1	.	54*	52*
CC(C)Nc1nc(Nc2ccc(F)cc2)c2sccc2n1	.	.	17	1	.	.	.	.
COc1cc(OC)cc(-c2c(-c3cccs3)c3cc(-c4ccc5c(c4)OCCO5)ccc3n2C)c1	-22	9	30	18	.	1	.	.
CC(C)(C)c1cc(C(F)(F)F)n2ncc(-c3ccccc3)c2n1	-17	-4	-8	-1	4	-4	.	.
Cc1ccc(F)cc1C(=O)N1CCCCC1c1cc(C(=O)NC(C)C)no1 (centres undefined)	.	.	-14	-3	.	.	.	.
Cc1ccc(/C=C/C(=O)N2CCN(c3ccc(F)cc3)CC2)o1	-6	-5	15	58*	1	3	38*	36*
N#Cc1c(-c2ccccc2F)cc(-c2cccnc2)nc1N	1	-2	11	110*	2	0	-3	-4
O=c1c2ccccc2[nH]c2ccc(O)cc12	5	2	-6	28*	i	3	+	+
Cc1ccc(-c2nc(P(=O)(c3ccccc3)c3ccccc3)c(N3CCOCC3)o2)cc1	-8	-5	7	-5	10	-2	.	.
CS(=O)(=O)Nc1ccccc1C(=O)NC1CC2CCC1C2 (centres undefined)	-2	-3	4	37*	7	1	65*	49*
COC(=O)C1=C(c2ccccc2OCc2ccccc2)C[C@@H]2CC[C@H]1N2C(=O)NCCOc1ccccc1Cl	-3	2	-6	46*	.	0	179*	122*
COc1cc(Cl)c(CNC[C@H]2O[C@@H](n3cnc4c(N)ncnc43)[C@H](O)[C@@H]2O)c(Cl)c1O	.	.	7	0	.	.	.	.
CCC(CO)NC(=O)C1C=C2c3cccc4[nH]cc(c34)CC2N(C)C1 (centres undefined)	-1	-2	10	83*	21	2	+	+
